# PubChem BioAssay (NCATS)
# Results filed as inconclusive are left out. Unmarked numbers belong to inactive results. Calls of active or inactive are those of the source. Calls follow the shape of the dose curve; as a rule, active = well fitted activation curve with a large enough effect; inconclusive = small, poorly fitted or top-dose-only effect; inactive = no such curve, though single readings can be large or run the other way. Square brackets hold non-standard residues; d marks the D form. Peptide text beside a SMILES is read from it. PhLac = O=C(O)[CH](O)Cc1ccccc1; NMeV = CN[CH](C(=O)O)C(C)C
# Target: Cellular tumor antigen p53 (Homo sapiens) (UniProt P04637)
# Test: Primary qHTS for small molecule compounds that upregulate eGFP-tagged delta133p53alpha (in N-terminal) cells. (AID 2060322); also: nearly all actives have a fitted effect of over 75% in size;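 as to activation: cells pre-induced with doxycycline then dosed without doxycycline; series mostly up to about 56 µM; 0% = DMSO vehicle and 100% = reference activator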
# Conditions: NCI-H358 eGFP-delta133p53alpha fluorescence, 24 h; activation: stronger effect = higher value
# Outline: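 NCI-H358 cells pre-induced 24 h with 10 ng/ml doxycycline for eGFP-delta133p53alpha, plated dox-free and exposed 24 h at 37C to titrated compounds. Fixed, Hoechst-stained; gated GFP peak intensity by laser scanning cytometry, normalized to DMSO (0%) and 57.5 uM 5-azacytidine (100%).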
# Potency is read from the fitted curve at half-maximal effect.
# Cellular tumor antigen p53 (Homo sapiens), sequence (P04637 whole entry, looked up): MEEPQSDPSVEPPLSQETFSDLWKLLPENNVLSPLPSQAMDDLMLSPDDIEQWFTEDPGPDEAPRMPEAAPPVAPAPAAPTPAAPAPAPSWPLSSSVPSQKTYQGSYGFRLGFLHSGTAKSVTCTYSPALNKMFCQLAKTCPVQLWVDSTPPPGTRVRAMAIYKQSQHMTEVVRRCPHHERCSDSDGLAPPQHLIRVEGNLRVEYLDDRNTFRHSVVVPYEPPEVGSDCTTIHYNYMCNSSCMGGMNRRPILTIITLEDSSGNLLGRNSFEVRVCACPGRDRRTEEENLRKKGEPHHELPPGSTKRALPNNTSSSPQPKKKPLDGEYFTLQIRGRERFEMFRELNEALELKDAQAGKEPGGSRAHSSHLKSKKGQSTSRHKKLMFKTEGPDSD
SMILES,activation,Potency
CC1(C)CC[C@]2(C(=O)O)CC[C@]3(C)C(=CCC4[C@@]5(C)CC[C@H](O[C@@H]6O[C@H](C(=O)O)[C@@H](O)[C@H](O)[C@H]6O)C(C)(C)C5CC[C@]43C)C2C1 (stereo not given in full),11.5%,–
CC1(C)CC2C(O)c3cocc3CC(C)(O)C2C1 (stereo not given),-8.04%,–
CC(=O)O[C@H]1[C@H](O[C@H]2[C@@H]3C=CO[C@@H](O[C@@H]4O[C@H](CO)[C@@H](O)[C@H](O)[C@H]4O)[C@@H]3[C@@]3(CO)O[C@@H]23)O[C@@H](C)[C@H](OC(=O)/C=C/c2ccccc2)[C@H]1OC(=O)/C=C/c1ccccc1,-7.63%,–
CCC/C=C1\OC(=O)C2=C1CCC(O)C2O (stereo not given),12.2%,–
CC1CCC2(C(=O)O)CCC3(C)C(=CCC4C5(C)CCC(OC(=O)/C=C/c6ccccc6)C(C)(C)C5CCC43C)C2C1C (stereo not given),-8.4%,–
C=C1CC[C@@]2(OC1)O[C@H]1CC3[C@@H]4CC=C5C[C@@H](O)C[C@@H](O[C@@H]6OC[C@H](O)[C@H](O)[C@H]6O[C@@H]6O[C@@H](C)[C@H](O)[C@@H](O)[C@H]6O)[C@]5(C)C4CC[C@]3(C)[C@H]1[C@@H]2C (stereo not given in full),-26%,–
COC(=O)CC(O)CC(O)/C=C/c1c(C)ccc2c1C(OC(C)=O)CC(C)C2 (stereo not given),-0.763%,–
CCC(CC)n1ccc2c(C(=O)NCc3c(C)cc(C)[nH]c3=O)cc(C#N)cc21,-3.35%,–
CC(=O)OC1C(c2ccccc2)CCC(c2ccccc2)C1OC(C)=O (stereo not given),1.53%,–
CC(C)=CCC[C@](C)(O[C@@H]1O[C@H](CO)[C@@H](O)[C@H](O)[C@H]1O)[C@H]1CC[C@]2(C)[C@@H]1[C@H](O)CC1[C@@]3(C)CC[C@H](O)C(C)(C)C3[C@@H](O[C@@H]3O[C@H](CO)[C@@H](O)[C@H](O)[C@H]3O)C[C@]12C (stereo not given in full),15.3%,–
CC(=O)O[C@@H]1C[C@@]23C[C@@]24CC[C@H](OC2OC[C@@H](O)[C@H](O)[C@H]2O)C(C)(C)[C@@H]4CC[C@H]3[C@]2(C)CC3OC4(C[C@@H](C)C3[C@@]12C)OCC1(C)OC14 (stereo not given in full),13.4%,–
COc1ccc(/C=C/C(=O)O[C@H]2[C@@H]3C=CO[C@@H](O[C@@H]4O[C@H](CO)[C@@H](O)[C@H](O)[C@H]4O)[C@@H]3[C@@]3(CO)O[C@@H]23)cc1O,-2.29%,–
[N-]=[N+]=N[C@]1(CO)O[C@@H](n2ccc(=O)[nH]c2=O)[C@@H](O)[C@@H]1O,7%,–
CC(C)[C@H]1CCC(CO)=C[C@@H]1/C=C(\CO)C(=O)O,-15.3%,–
CCn1cc(NC(=S)Nc2cc(Cl)ccc2OC)c(C(N)=O)n1,-5%,–
COCCOCCOc1ccc(C2=N[C@@](C)(C(=O)O)CS2)c(O)c1,1.67%,–
CC(=O)OC(C)C(C)(O)C(=O)O[C@@H]1CC[C@]2(C)CC(=O)C(=C(C)C)C[C@H]2[C@]1(C)OC(C)=O (stereo not given in full),2.29%,–
OCc1ccc(O[C@@H]2O[C@H](CO)[C@@H](O)[C@H](O)[C@H]2O)cc1,2.68%,–
CC1OC(O[C@H]2CC[C@@]3(C)C(CC[C@]4(C)C3CC=C3C5CC(C)(C)CC[C@]5(C(=O)OC5OC(CO)C(OC6OC(COC7OCC(O)C(O)C7O)C(O)C(O)C6O)C(O)C5O)CC[C@]34C)C2(C)C)C(O)C(O)C1OC1OCC(OC2OCC(O)C(O)C2O)C(O)C1O (stereo not given in full),-15.3%,–
CC1(C)C2CC[C@]3(C)C(C(=O)C=C4[C@H]5C[C@@](C)(C(=O)O)CC[C@]5(C)CC[C@]43C)[C@@]2(C)CC[C@@H]1O (stereo not given in full),6.87%,–

SMILES,activation,Potency
CC1=CC(=O)CC(C)(C)[C@@]1(O)/C=C/C(C)O[C@@H]1O[C@H](CO)[C@@H](O)[C@H](O)[C@H]1O (stereo not given in full),15.3%,–
COc1ccc(-n2[nH]c3c(cnc4ccccc43)c2=O)cc1,-9.55%,–
c1nc(NC2CCCCCC2)c2cc(CNC[C@H]3CCCO3)sc2n1,-0.893%,–
C/C=C(\C)C(=O)OCC1OC(OC2OC(COC(=O)/C(C)=C/C)C(OC3OC(CO)C(OC(=O)/C(C)=C/C)C(OC(=O)/C(C)=C/C)C3O)C(O)C2O)C(O)C(O)C1OC1OC(CO)C(OC(=O)/C(C)=C/C)C(OC(=O)/C(C)=C/C)C1O (stereo not given),-19.8%,–
C[C@H](NC(c1cccc(C[P+](=O)O)c1)[C@H](C)O)c1ccc(Cl)c(Cl)c1 (stereo not given in full),9%,–
CC12CCC(OC3OC(CO)C(O)C(OC4OC(CO)C(O)C(O)C4O)C3O)CC1CCC1C2CCC2(C)/C(=C3/COC(=O)C3)CCC12O (stereo not given),-3.82%,–
C=C1C(=O)OC2CC(C)C(CCC(C)=O)=CCC12 (stereo not given),–,16.9 µM (active)
COc1c(/C=C/C(C)(C)O)ccc2c1C(=O)OCc1cc(C)cc(O)c1O2,-12.5%,–
CC(C)C(C(=O)N1CCCC1C(=O)O)N(C)C(=O)C(O)Cc1ccccc1 (stereo not given) (H-[PhLac]-[NMeV]-Pro-OH; configuration not given here),22.3%,–
C=CC(C)(CC/C=C(\C)CC/C=C(\C)CC(O)/C=C(\C)C(=O)O)O[C@@H]1O[C@H](CO)[C@@H](O)[C@H](O)[C@H]1O[C@@H]1O[C@H](CO)[C@@H](O)[C@H](O)[C@H]1O (stereo not given in full),-12.2%,–
CC1OC(OC2CCC3(C)C(CCC4(C)C3CC=C3C5CC(C)(C)CCC5(C(=O)OC5OC(CO)C(O)C(O)C5O)CCC34C(=O)O)C2(C)C)C(O)C(O)C1O (stereo not given),0.763%,–
Cc1cc(Cn2cnc3c2CC(C(=O)O)N(C(=O)C(c2ccccc2)c2ccccc2)C3)ccc1N(C)C (stereo not given),-7.64%,–
Cc1ccc([C@@H]2CC=C(C(=O)O)[C@H](c3ccc(C(C)(C)C)cc3)N2S(=O)(=O)c2ccc(C)cc2)cc1,-26.3%,–
CC(C)C1=CCC(C)(O)C(OC2OC(CO)C(O)C(O)C2O)C1 (stereo not given),-17.6%,–
CC(=O)OCC1OC(OC2COC(OC3COC(OC4C(OC5C(CO)OC(OC6CCC7(C)C(CCC8(C)C7CC=C7C9CC(C)(C)CCC9(C(=O)OC9OC(CO)C(O)C(O)C9OC9OCC(OC%10OCC(O)(CO)C%10O)C(O)C9O)C(O)CC78C)C6(C)C)C(O)C5O)OCC(O)C4O)C(O)C3O)C(O)C2O)C(OC(=O)/C=C/c2ccccc2)C(O)C1OC(C)=O (stereo not given),11.5%,–
Cc1cccc(-c2[nH]ncc2-c2ccnc3ccccc23)n1,8.93%,–
CC1(C)CCCC2(C)C1C(O)C=C(CO)C2(O)C(=O)O (stereo not given),-13.7%,–
C[C@H]1[C@H](C)CC[C@]2(C(=O)O[C@@H]3O[C@H](CO)[C@@H](O)[C@H](O)[C@H]3O)CC[C@]3(C(=O)O)C(=CCC4[C@@]5(C)CC[C@H](O[C@@H]6O[C@H](CO)[C@@H](O)[C@H](O)[C@H]6O)C(C)(C)C5CC[C@]43C)[C@H]12 (stereo not given in full),2.68%,–
CC(=O)O[C@@H]1[C@@H](OC(C)=O)[C@H](C)O[C@@H](O[C@H]2[C@@H]3C=CO[C@@H](O[C@@H]4O[C@H](CO)[C@@H](O)[C@H](O)[C@H]4O)[C@@H]3[C@@]3(CO)O[C@@H]23)[C@@H]1OC(=O)/C=C/c1ccccc1,-1.53%,–
O=C(CSc1nc2ccccc2c(=O)n1-c1ccccc1)Nc1ccc2c(c1)CCC2,5.67%,–
